Laboratory results published in PubChem BioAssay (NCI).
About 83,000 compounds went through this panel and 20% of them were active in at least one assay; those are over-represented in the sample as a whole.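 Results are percent growth after 48 hours of single-concentration exposure. 100 means growth as in untreated cells, lower positive values show inhibition; negative values down to -100 show cell death.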 Active and inactive are the calls of the source. The calls were made as follows: active = growth percent below 10; inactive = the rest.

Columns and labels:
Test in all cases: NCI-60 one-dose screen, 48 h (100 = growth as untreated, 0 = no growth, -100 = all killed)
Details in all cases: 10 µM
[1] = tested on: DU-145 prostate
[2] = tested on: K-562 leukemia
[3] = tested on: MDA-MB-231 breast
[4] = tested on: RXF 393 renal
[5] = tested on: SF-268 CNS
[6] = tested on: SF-295 CNS
[7] = tested on: SF-539 CNS
[8] = tested on: UACC-257 melanoma
[9] = tested on: M14 melanoma
[10] = tested on: HCT-15 colon
[11] = tested on: HT29 colon
[12] = tested on: SNB-75 CNS
[13] = tested on: U251 CNS
[14] = tested on: PC-3 prostate
[15] = tested on: UACC-62 melanoma
[16] = tested on: LOX IMVI melanoma
[17] = tested on: SK-MEL-28 melanoma
[18] = tested on: SNB-19 CNS
[19] = tested on: SK-MEL-5 melanoma

Measured: growth

O=C(CCc1ccccc1)N1CCN(C(=O)CCc2ccccc2)CC1
inactive: [1] 140% | [2] 108% | [3] 90.8% | [4] 109% | [5] 117% | [6] 111% | [7] 104% | [8] 92.6% | [9] 95.9% | [10] 108% | [11] 101% | [12] 93.9% | [13] 104% | [14] 94.3% | [15] 95.4% | [16] 95% | [17] 108%

CC1(C)CC(OCCCC[P+](c2ccccc2)(c2ccccc2)c2ccccc2)CC(C)(C)N1O
inactive: [7] 12% | [11] 10.6%
active: [1] 5.39% | [2] -53.4% | [3] -25.7% | [4] -38.1% | [5] 3.46% | [6] -56% | [8] -40.6% | [9] 8.8% | [10] 9.52% | [18] 3.91% | [13] 8.32% | [14] -45.6% | [19] -98.4% | [15] -35.9% | [16] -74.2% | [17] -55.8%

Cn1c(=O)c2[nH]c(C(O)c3ccc(Cl)cc3)nc2n(C)c1=O (stereo not given)
inactive: [1] 104% | [2] 113% | [3] 100% | [4] 120% | [5] 104% | [6] 104% | [7] 105% | [8] 97.7% | [9] 90.6% | [10] 102% | [11] 105% | [12] 80.2% | [18] 95.8% | [14] 87.9% | [19] 107% | [15] 93.6% | [16] 96.6% | [17] 108%

COc1cc(C2c3cc4c(cc3C(O)C(CO)C2CO)OCO4)cc(OC)c1OC (stereo not given)
inactive: [2] 11.3% | [3] 41.2% | [5] 35.9% | [8] 62% | [9] 22.5% | [10] 61.2% | [18] 35.8% | [13] 22.3% | [14] 25.3% | [19] 11.1% | [15] 40.8% | [16] 43.8% | [17] 44.1%
active: [1] 0.809% | [4] -6.08% | [6] -42.8% | [7] -16.4% | [11] 5.41%

CCOC(=O)c1c(Cl)c2c(n1Cc1cccc(OC)c1)-c1oncc1CC2
active: [6] -1.65% | [7] 5.6% | [11] 7.37%
inactive: [1] 21.6% | [2] 17.6% | [3] 57.1% | [4] 46.5% | [5] 44.5% | [8] 49.1% | [9] 17.9% | [10] 30.8% | [18] 34% | [13] 26% | [14] 31.7% | [19] 20.9% | [15] 33.6% | [16] 38.3% | [17] 34%

CC(C)/C(=N/O)c1ccccc1
inactive: [1] 114% | [2] 104% | [3] 99.8% | [4] 121% | [5] 112% | [6] 103% | [7] 94.6% | [8] 109% | [9] 109% | [10] 110% | [11] 97.4% | [12] 94.5% | [18] 102% | [13] 112% | [19] 104% | [15] 107% | [16] 94.5% | [17] 113%

CCSc1nc2c([nH]1)c(=O)n(C)c(=S)n2C
inactive: [1] 112% | [2] 115% | [3] 116% | [4] 117% | [5] 106% | [6] 114% | [7] 97.9% | [8] 108% | [9] 109% | [10] 105% | [11] 109% | [12] 126% | [13] 105% | [19] 119% | [15] 105% | [16] 96.9% | [17] 128%

COc1ccc2c(c1)/C(=C/c1cc(OC)c(OC)c(OC)c1)C(=O)N2C
inactive: [3] 20.9% | [10] 12.6% | [11] 11.8% | [15] 18.9% | [16] 10.8% | [17] 28.8%
active: [1] -0.621% | [2] 0.985% | [4] -60.8% | [5] 0.418% | [6] -30.1% | [7] -22% | [8] -6.05% | [9] 8.46% | [12] -14.6% | [18] 4.75% | [13] 5.64% | [19] -12.7%

O=C(NNC(=O)c1ccncc1)Nc1ccc([N+](=O)[O-])cc1
inactive: [1] 105% | [2] 75.8% | [3] 109% | [4] 124% | [5] 106% | [6] 99.1% | [7] 94% | [8] 116% | [9] 116% | [10] 101% | [11] 99.5% | [12] 111% | [18] 107% | [13] 113% | [19] 112% | [15] 113% | [16] 101% | [17] 127%
